Assay results taken from PubChem BioAssay AID525 (The Scripps Research Institute Molecular Screening Center, 2006).
In all, about 65,000 compounds went through this assay and about 360 (0.55%) were called active. The sample as a whole holds a higher share of actives than the screen did. A number with no mark means an inactive call.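 Rule for the calls: active = inhibition above the mean inhibition of all tested compounds plus 3 SD (cut at about 48% in these data); inactive = the rest.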

molecular target: Steroidogenic factor 1 (Homo sapiens) (UniProt Q13285); assay: inhibitors of human SF-1, primary screen, cell-based, CHO-K1, Gal4-SF-1 LBD, luciferase luminescence (AID 525); details: CHO-K1 Gal4-SF-1 LBD luciferase reporter; at 10 µM; stronger effect = higher value;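 note: 0% = SF-1 transfected cells with DMSO and 100% = mock-transfected cells lacking SF-1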
Sequence (Q13285 whole entry, looked up, the tested form may be a part): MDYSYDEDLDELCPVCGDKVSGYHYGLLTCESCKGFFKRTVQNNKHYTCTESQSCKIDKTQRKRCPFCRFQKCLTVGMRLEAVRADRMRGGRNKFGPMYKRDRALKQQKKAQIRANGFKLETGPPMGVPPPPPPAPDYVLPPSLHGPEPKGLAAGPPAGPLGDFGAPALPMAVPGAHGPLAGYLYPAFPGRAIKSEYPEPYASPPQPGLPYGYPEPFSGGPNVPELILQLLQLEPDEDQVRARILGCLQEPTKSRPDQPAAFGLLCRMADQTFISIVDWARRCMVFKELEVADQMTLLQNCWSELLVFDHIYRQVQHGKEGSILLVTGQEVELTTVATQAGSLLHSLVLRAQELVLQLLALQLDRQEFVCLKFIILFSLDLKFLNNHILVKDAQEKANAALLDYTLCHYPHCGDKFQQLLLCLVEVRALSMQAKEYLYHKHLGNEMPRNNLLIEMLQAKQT

Row | SMILES | inhibition
1 | CCC(=O)N1CCN=C1SCc1ccc(F)cc1 | -14.3%
2 | COCc1cc(C)nc(Nc2cc(C)ccc2C)c1C#N | 3.4%
3 | Cc1cccc(CC(=O)Nc2c3c(nn2-c2cccc(Cl)c2)CS(=O)C3)c1 (centres undefined) | 13.6%
4 | O=C(Cn1cnc2c(cnn2-c2ccccc2)c1=O)NCc1ccccc1 | -70.3%
5 | Cc1cccc(NC(=O)CSC(N)=O)c1C | 9.5%
6 | CCOC(=O)c1sc(N(Cc2ccccc2)C(=O)CN2C(=O)CN(C)C2=O)nc1C | 3.4%
7 | O=C(OCC(=O)c1cccs1)C1=COCCO1 | -24.5%
8 | CC(C)COC(=O)c1ccc(NC(=O)C2C3C=CC(C3)C2C(=O)O)cc1 (centres undefined) | -63.7%
9 | CC(C)Cc1cc(C(=O)NCCc2ccccc2)no1 | -80.7%
10 | CC1CSc2nnc(CCc3ccccc3)n21 (centres undefined) | 3.6%
11 | CCOC(=O)[C@H]1CCC[C@@H](NS(=O)(=O)c2ccc(NC(C)=O)cc2)C1 | -18.3%
12 | CCOc1ccccc1NC(=O)CCc1ccc(C)o1 | 14.7%
13 | COc1ccc(CCN2CNc3c(c(=O)n(C)c(=O)n3C)C2)cc1OC | -1.5%
14 | COc1ccc(C2=NOC(C(=O)NCc3ccco3)C2)cc1OC (centres undefined) | -23.3%
15 | COc1ccc(Nc2cc(C)nc(-n3nc(C)cc3C)n2)cc1 | 53.7% (active)
16 | Cc1noc(NS(=O)(=O)c2ccc(N3CC(O)=C(c4ccccc4)C3=N)cc2)c1C | 10.1%
17 | CCOc1cccc(NC(=O)CC#N)c1 | -9.5%
18 | CC(C)(CNCC(O)c1ccccc1)N1CCOCC1 (centres undefined) | -12.6%
19 | CCCOc1ccccc1C(=O)NCCCC(=O)O | -3.2%
20 | O=C(Nc1ccc(-c2nnc(-c3ccccc3)o2)cc1)C1CCCO1 (centres undefined) | -65.9%
21 | CCOC(=O)Cc1csc(NC(=O)C(C)(C)C)n1 | -20.2%
22 | CCOc1cc(S(=O)(=O)NC2CC(C)(C)NC(C)(C)C2)ccc1F | -4.6%

Row | SMILES | inhibition
23 | COc1ccc(-c2cc(C(=O)NC(C(=O)O)C(C)C)c(C)o2)cc1OC (centres undefined) | -56.5%
24 | Cc1cc(C)c(NC(=O)CS(=O)CC(=O)Nc2cccnc2)c(C)c1 (centres undefined) | 2.2%
25 | CC(C)C(c1nnnn1Cc1ccccc1)N1CCC(C(N)=O)CC1 (centres undefined) | 7.4%
26 | CC(C)(C)NC(=O)C(c1ccco1)N(Cc1ccc2c(c1)OCO2)C(=O)Cn1nnc2ccccc21 (centres undefined) | -8.6%
27 | CC(=O)c1c(N2CCOCC2)nc(=S)n(-c2cc(C)ccc2C)c1C | -0.4%
28 | CCOc1cccc(C(=O)Nc2cccnc2)c1 | -6.7%
29 | COC(=O)c1sc(NC(=O)c2ccc(OC)cc2OC)nc1C | 57.8% (active)
30 | COc1ccccc1N1CC(O)=C(c2nc3ccccc3s2)C1=N | -13.3%
31 | Cc1cc(/C=N/n2cnnc2)c(C)n1-c1ccc2ncccc2c1 | 2.6%
32 | COc1ccccc1Nc1ncnc2c1oc1ccccc12 | -91.8%
33 | COC(=O)c1ccc(NCC(=O)c2ccccc2)cc1 | -68.7%
34 | COC(=O)c1cc(C(=O)CSc2nc(C)cc(C)n2)ccc1O | 11.2%
35 | Cn1c(-c2ccco2)nc2cc3ccccc3cc21 | 54.3% (active)
36 | COc1ccc(N2C(=O)C3CCCN3C2c2cc(OC)c(OC)cc2OC)cc1 (centres undefined) | 2.8%
37 | CC1CN(c2cc(=O)n(Cc3ccc(F)cc3)c(=O)[nH]2)CC(C)O1 (centres undefined) | -7.1%
38 | CC[C@]1(O)C[C@@H]2CN(CCc3c([nH]c4ccccc34)[C@@](C(=O)OC)(c3cc4c(cc3OC)N(C)[C@H]3[C@@](O)(C(=O)OC)[C@H](OC(C)=O)[C@]5(CC)C=CCN6CC[C@]43[C@@H]65)C2)C1 | 73.1% (active)
39 | CC(C)CNC(=O)c1cc(-c2ccc(Br)cc2)on1 | -52.5%
40 | COC(=O)c1c(NC(=O)c2cccs2)sc2c1CCCC2 | -28.2%
41 | Cc1ccc(OCC(=O)Nc2ccc(-c3nnc(-c4ccco4)o3)cc2)cc1 | -65.5%
42 | N#Cc1ccc(OCCN2C(=O)NC3(CCSC3)C2=O)cc1 (centres undefined) | -12.8%
43 | COc1ccc(OC)c(Nc2nc(-c3ccc(O)c(O)c3)cs2)c1 | 85.3% (active)
44 | COC(=O)Cn1cc(C(=O)c2cccs2)c2ccccc21 | 2.8%

Row | SMILES | inhibition
45 | COc1ccc(CCNC(=O)CSc2nc(C)nc3c2oc2ccccc23)cc1OC | -27.3%
46 | COC(=O)c1sc(NC(=O)c2csc3c2CCCC3)nc1C | -50.9%
47 | COc1ccccc1NC(=O)CSc1nnc(Cc2cccn2C)n1-c1ccc(F)cc1 | 16.2%
48 | O=C(Nc1ccc(NC(=O)c2cccs2)cn1)c1ccco1 | -73.3%
49 | CCOC(=O)N1CCC(Nc2c(NCCN3CCN(c4cccc(Cl)c4)CC3)c(=O)c2=O)CC1 | -1.7%
50 | O=C(Nc1cccc(Cl)c1)OCc1ccccn1 | -33.6%
51 | Cc1ccc(C(=O)Nc2nnc(-c3cccs3)s2)cc1C | -80.9%
52 | Nc1ccc(-c2nnc(-c3ccc(-c4ccccc4)cc3)o2)cc1 | -55.2%
53 | COC(=O)c1ccc(NC(=O)C(C)N2C(=O)c3ccccc3C2=O)cc1 (centres undefined) | -11.5%
54 | COCc1cc(C)nc(SCC(=O)Nc2cccc(C)c2)c1C#N | 2.8%
55 | CN(C(=O)c1ccccn1)c1nnc(-c2ccccn2)s1 | -56.6%
56 | COc1ccc(-c2noc(-c3cccc(OC)c3OC)n2)cc1OC | -100%
57 | Cc1noc(COc2ccccc2OCC(O)CNC(C)(C)C)n1 (centres undefined) | 0.5%
58 | c1c2c(cc3sc(N4CCCCC4)nc13)OCCO2 | 71.4% (active)
59 | COc1ccc(NC(=O)Nc2cccc3cccnc23)cc1 | -65.5%
60 | O=C(c1cccs1)N1CCN(C(=O)N2CCOCC2)CC1 | -0.9%
61 | CCCC(=O)C1=C(N(C)c2ccccc2)CC(C)(C)C(C(=O)OC)C1=O (centres undefined) | -2.3%
62 | Cc1cc2nc(-c3ccc(NC(=O)c4cccnc4)cc3)oc2cc1C | -54.8%
63 | CCCC(CCC(=O)OC)(C(=O)OCC)c1csc(N)n1 (centres undefined) | -13.3%
64 | CCOC(=O)CNC(=O)CSc1nnc(-c2cccc(OC)c2)n1CC | 12.5%
